Assay results reported in paper PMC4336329 (PLoS ONE, 2015).
Among all 310,000 compounds or so, about 2,200 (0.71%) showed an effect of 50% or more. The effect is printed as a negative number. This excerpt belongs to a sample that is enriched for strong results.

Each molecule was assayed against human ether-à-go-go-related gene (hERG) potassium channel (human, UniProt Q12809) (assay: primary screen, population patch clamp on CHO cells stably expressing hERG; higher = less effect of the substance).
human ether-à-go-go-related gene (hERG) potassium channel, sequence (Q12809 whole entry, looked up): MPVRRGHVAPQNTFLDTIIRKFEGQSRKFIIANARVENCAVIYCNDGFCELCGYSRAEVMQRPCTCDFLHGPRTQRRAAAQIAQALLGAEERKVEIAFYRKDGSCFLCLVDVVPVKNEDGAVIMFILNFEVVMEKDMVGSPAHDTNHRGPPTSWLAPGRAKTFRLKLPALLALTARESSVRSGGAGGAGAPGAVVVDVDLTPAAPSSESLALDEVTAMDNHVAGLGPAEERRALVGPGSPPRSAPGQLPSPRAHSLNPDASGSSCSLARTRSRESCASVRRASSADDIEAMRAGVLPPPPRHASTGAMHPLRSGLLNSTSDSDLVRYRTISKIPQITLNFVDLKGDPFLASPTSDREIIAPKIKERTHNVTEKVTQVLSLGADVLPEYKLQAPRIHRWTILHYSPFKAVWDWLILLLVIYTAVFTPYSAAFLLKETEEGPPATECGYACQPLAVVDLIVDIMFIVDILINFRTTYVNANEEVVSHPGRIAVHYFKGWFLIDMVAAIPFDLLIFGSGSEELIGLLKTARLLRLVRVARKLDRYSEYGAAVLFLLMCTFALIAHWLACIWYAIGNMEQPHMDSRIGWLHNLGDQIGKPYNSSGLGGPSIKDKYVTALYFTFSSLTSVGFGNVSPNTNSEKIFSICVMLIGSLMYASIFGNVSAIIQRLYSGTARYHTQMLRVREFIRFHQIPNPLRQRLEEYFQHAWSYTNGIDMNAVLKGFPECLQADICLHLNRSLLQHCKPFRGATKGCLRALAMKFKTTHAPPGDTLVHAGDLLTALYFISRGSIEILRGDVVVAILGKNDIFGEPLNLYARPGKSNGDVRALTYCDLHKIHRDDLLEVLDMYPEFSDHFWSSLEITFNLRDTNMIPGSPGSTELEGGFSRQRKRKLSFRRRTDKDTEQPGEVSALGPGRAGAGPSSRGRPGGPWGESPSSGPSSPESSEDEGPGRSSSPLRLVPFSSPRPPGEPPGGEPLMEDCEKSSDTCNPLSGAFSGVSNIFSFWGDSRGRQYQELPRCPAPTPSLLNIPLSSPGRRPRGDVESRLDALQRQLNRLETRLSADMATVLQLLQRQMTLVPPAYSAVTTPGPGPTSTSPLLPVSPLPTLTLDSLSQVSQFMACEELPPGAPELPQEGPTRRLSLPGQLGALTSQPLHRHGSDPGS

| Structure (SMILES) | hERG current change (%, negative = inhibition) at 1uM |
| --- | --- |
| O=C(CCN1CCN(Cc2ccccc2)CC1)Nc1cccc(Cl)c1 | -45% |
| COCCCn1c(=NC(=O)c2ccccc2)c(C#N)cc2c(=O)n3cccc(C)c3nc21 | -49% |
| COCCOC(=O)C1=C(N)Oc2c(c(=O)oc3ccccc23)[C@@]12C(=O)Nc1ccccc12 | 12.1% |
| COc1ccc(NC(=O)NCCCN2CCC(Cc3ccccc3)CC2)cc1 | -82.2% |
| CCOc1ccccc1N1CCN(c2nc3ccccc3nc2C(C#N)C(=O)OC(C)C)CC1 (stereo not drawn) | 12.5% |
| O=C(CN1CCC(n2nnc3cc(C(F)(F)F)ccc32)CC1)NCc1cccs1 | -56.9% |
| Cc1ccc(Nc2nc(N)nc(CN3CCN(c4ccccc4)CC3)n2)cc1Cl | -10.8% |
| CCOc1cc(C#N)ccc1OCC(=O)N1CCN(C(=O)c2cccs2)CC1 | -16.1% |
| COC(=O)c1nnn(-c2nonc2N)c1COc1ccc(C=O)cc1OC | -1.8% |
| Nc1nc(CN2CCCCCC2)nc(Nc2ccccc2)n1 | -31.9% |
| CCCN(CCC)CCCNC(=S)Nc1ccc2nc(N3CCCC3)cc(C)c2c1 | -14.5% |
| CCCc1nnc(NC(=O)c2nc(S(=O)(=O)Cc3cccc(C)c3)ncc2Cl)s1 | 21% |
| Cc1ccc(OCC(=O)Nc2ccc3c(c2)nc(CCN2CCCCC2)n3C)cc1 | -60% |
| Cc1cc(OCCN2CCC(Cc3ccccc3)CC2)ccc1[N+](=O)[O-].O=C(O)C(=O)O | -53.5% |
| CCOc1ccc(OCC(=O)N2CCC3(CC2)CC(=O)c2ccccc2O3)cc1 | -56.8% |
| Cn1c(=O)c2c(nc(SCCN3CCOCC3)n2Cc2ccccc2Cl)n(C)c1=O | -8.97% |
| Cc1cccc(CSc2ccc3nnc(-c4ccccn4)n3n2)c1 | -58.9% |
| CCOCCCNc1nc(C(F)(F)F)nc2c1nnn2Cc1ccccc1Cl | 15.9% |
| COc1cc2c(cc1OC)CN(CC(=O)Nc1ccc3c(c1)OCO3)CC2 | 14.5% |
| O=S(=O)(Nc1ccc(Cl)cn1)c1ccc(Cl)cc1 | 16.8% |
| O=C(c1sc2cc(Cl)ccc2c1Cl)N1CCN(CCc2ccccn2)CC1 | -36.6% |

| Structure (SMILES) | hERG current change (%, negative = inhibition) at 1uM |
| --- | --- |
| O=C(OCC(=O)N1CCN(C(=O)c2ccco2)CC1)c1cncc(Br)c1 | 6.76% |
| CN(C)c1ccc(C(CNC(=O)c2ccco2)N2CCCC2)cc1 (stereo not drawn) | 13.2% |
| CCNc1nc(N)nc(Oc2ccc(OCCOc3ccccc3)nn2)n1 | 8.36% |
| COc1ccc2[nH]c3c(NCCCOC(C)C)ncnc3c2c1 | 22.8% |
| COc1ccc(CCNC(=O)CC2Nc3ccccc3NC2=O)cc1OC (stereo not drawn) | 12.7% |
| N=c1c(C(=O)NC2CCCCC2)cc2c(=O)n3ccccc3nc2n1Cc1ccccc1 | -10.1% |
| OCC1(Cc2ccc(Cl)cc2)CCN(Cc2ccc3nsnc3c2)CC1 | -6.01% |
| COc1ccc(F)cc1C(=O)C1CCCN(Cc2cccn2-c2ccccn2)C1 (stereo not drawn) | -89.9% |
| CCn1c(SCC(=O)Nc2ccc(C(C)=O)cc2)nc2nc3c(cc2c1=O)COC(C)(C)C3 | 14.1% |
| N#Cc1ccc(OCC(=O)N2CCN(S(=O)(=O)c3ccc(Cl)s3)CC2)cc1 | -22.7% |
| CCOC(=O)c1sc2nc(C)nc(NCc3ccc(Cl)cc3)c2c1C | -89.6% |
| O=C(NC(=S)Nn1cnc2c(cnn2-c2ccccc2)c1=O)c1ccc(Cl)cc1 | 11.4% |
| Cc1ccc2nc(-c3ccccn3)oc2c1 | 12.6% |
| COc1cc2ccccc2cc1C(=O)N(CCN(C)C)c1nc2c(OC)ccc(OC)c2s1.Cl | 14% |
| COc1ccc(CCN(C)C/C=C/c2ccccc2[N+](=O)[O-])cc1OC | -54.3% |
| COc1ccc2[nH]cc(C(O)CN3CCC(C(N)=O)CC3)c2c1 (stereo not drawn) | 11.1% |
| CCOc1ccc(CN2CCC(Cc3ccccc3)CC2)cc1 | -76.8% |
| CC1CCC(C(C)C)C(OC(=O)Cn2c(-c3ccc(F)cc3)[n+](C)c3ccccc32)C1.[Cl-] (stereo not drawn) | -53.9% |
| CCC(CC)C(=O)c1c[nH]c(C(=O)NCc2ccccn2)c1 | 8.96% |
| COc1ccc(/C=C(\NC(=O)c2ccc([N+](=O)[O-])cc2)C(=O)N2CCOCC2)cc1 | -54.9% |
| O=C(CSc1nc(-c2cccs2)nc2ccccc12)NC1CCS(=O)(=O)C1 (stereo not drawn) | 17.3% |

| Structure (SMILES) | hERG current change (%, negative = inhibition) at 1uM |
| --- | --- |
| CCOC(=O)c1ccc(NC(=S)N(CCN2CCCCCC2)Cc2ccco2)cc1 | -87.2% |
| O=C(O)c1ccc(CNCc2ccc(Cl)cc2)cc1 | 11.3% |
| Nc1nc(CN2CCc3ccccc3C2)nc(Nc2ccccc2)n1 | -10.8% |
| OCCC1CN(Cc2ccc(Oc3ncccn3)cc2)CCN1Cc1ccc(F)c(F)c1 (stereo not drawn) | 8.89% |
| CC(OC(=O)C1CCCCC1)C(=O)Nc1ccc(S(N)(=O)=O)cc1 (stereo not drawn) | 9.37% |
| CCOc1ccccc1NC1c2ccccc2C(=O)N1Cc1ccco1 (stereo not drawn) | 7.42% |
| COc1ccc(C(=O)C2CCCN(Cc3ccc4nonc4c3)C2)cc1F (stereo not drawn) | 3.27% |
| CCOC(=O)Cn1ncc2c3ccccc3n(CC(=O)OCC)c2c1=O | 13.4% |
| COc1cc(OC)cc(C(=O)Oc2ccc(/C=N/Nc3nc4ccccc4s3)cc2OC)c1 | 0.482% |
| O=C(Nc1ccc(-n2ccc(C(F)(F)F)n2)cc1)Nc1cccc(Cl)c1 | 11.3% |
| Cc1cccn2c(=O)c3cc(C(=O)NCCN4CCOCC4)n(C)c3nc12 | 9.82% |
| O=C(Nc1ccc(-c2csc(-c3ccccc3)n2)cc1)c1ccccc1Cl | 16.9% |
| Cc1nc(-c2ccccc2)nc2[nH]c(C(C)C)cc(=O)c12 | -5.88% |
| N=c1c(C(=O)NCCN2CCOCC2)cc2c(=O)n3ccccc3nc2n1Cc1ccc(F)cc1 | -19.2% |
| COc1cc(OC)cc(C(=O)NNC(=O)c2ccc(S(=O)(=O)N(C)c3ccccc3OC)cc2)c1 | 13.2% |
| Nc1nc(N2CCOCC2)nc2ccccc12 | -8.34% |
| CC(c1ccccc1)C1CC(=O)N(CC(=O)O)C1=O (stereo not drawn) | 16.2% |
| Cc1cccn2c(=O)c3cc(C(=O)NC4CCCCCC4)sc3nc12 | 15.1% |
| COC(=O)c1cc(Br)c(=O)n(Cc2ccc(OC)c(OC)c2)c1 | 16.7% |
| Cc1ccc(S(=O)(=O)Nc2ccc3c(c2)nc(CN2CCCC2)n3C)cc1 | -9.18% |
| CCn1c(/C=C/Nc2ccccc2)[n+](CC)c2cc(Cl)c(Cl)cc21.[I-] | -87.2% |

| Structure (SMILES) | hERG current change (%, negative = inhibition) at 1uM |
| --- | --- |
| Cn1c(SCC(=O)NC2CCS(=O)(=O)C2)nnc1-c1ccco1 (stereo not drawn) | 10.3% |
| COc1ccc(C(=O)C2CCCN(Cc3cccc(C)n3)C2)c(OC)c1 (stereo not drawn) | -58.3% |
| COCc1ccc(C(=O)N(C)CC2CCCN(CCc3ccccc3F)C2)o1 (stereo not drawn) | -11.7% |
| C=C(C)C1CC=C(C)/C(=N/NC(=O)CCC(=O)Nc2ccccc2Cl)C1 (stereo not drawn) | 6.51% |
| Cn1c(=O)[nH]c(=O)c2c1nc(N1CCCCCC1)n2CCSc1nc2ccccc2o1 | 7.86% |
| C[C@H]1CN=C2N(CCNC(=O)CCC3CCCCC3)[C@H](Cc3ccc(O)cc3)CN21 | 14.3% |
| O=C(O)CC(NC(=O)C12CC3CC(CC(C3)C1)C2)c1cc([N+](=O)[O-])ccc1Cl (stereo not drawn) | 2.33% |
| CCCn1c(SCC(=O)Nc2nonc2C)nnc1-c1ccoc1C | 5.83% |
| Cc1cccc(C)c1N(CC(=O)N1CCCC1)S(C)(=O)=O | 16.2% |
| COc1ccc(C(=O)Nc2ccc(S(=O)(=O)N3CCCCC3)cc2)cc1OC | -0.152% |
| COc1cc(C(=O)NCCOc2ccccc2)cc(OC)c1OC | 16.3% |
| Cc1ccc(/C=C(\NC(=O)c2ccccc2)C(=O)NCCN2CCOCC2)o1 | 1.36% |
| c1ccc(C(c2nnnn2C2CCCCC2)N2CCc3ccccc3C2)nc1 (stereo not drawn) | 7.86% |
| Cn1ncc2nnn(-c3ccccc3)c(=O)c21 | -0.008% |
| Cc1cccnc1-n1c(C)nc2ccccc2c1=O | 7.55% |
| CC1CCCCC1NC(=O)Cn1cccc1C(=O)c1ccccc1 (stereo not drawn) | 14% |
| Cc1ccc2oc(C(=O)N3CCN(C)C[C@@H]3C(C)C)c(C)c2c1 | 9.07% |
| CCOC(=O)C1(Cc2ccccc2C(F)(F)F)CCN(CCCn2cccn2)CC1 | -49.2% |
| CCN1C(=O)/C(=C/c2ccc(N(CC)CC)cc2OC)C(=O)NC1=S | 5.05% |
| O=S(=O)(NC1CCCCCCC1)c1ccc(F)cc1 | 12.2% |
| CCOC(=O)C1CCN(C(C)C(=O)c2c(C)[nH]c3cc(C)ccc23)CC1 (stereo not drawn) | -66.9% |
